# Experimental data from PubChem BioAssay (NCI).
# About 83,000 compounds went through this panel and 20% of them were active in at least one assay; those are over-represented in the sample as a whole.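 A percent growth of 40 corresponds to 60% growth inhibition; 0 means no net growth; -100 means all cells died. Active threshold: below 10.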 Activity calls are given as the source filed them.
# System: A498 renal
# Assay: NCI-60 one-dose screen, 48 h (100 = growth as untreated, 0 = no growth, -100 = all killed)
# Conditions: 10 µM unless noted
row,Compound,growth
1,CC(C)(C)OC(=O)NC(CSCc1ccccc1)C(=O)ON1C(=O)CCC1=O (centres undefined),110% (inactive)
2,Nc1cccc(Cl)c1N,114% (inactive)
3,C/C(=C\c1ccc(OCC(=O)O)c(Cl)c1Cl)[N+](=O)[O-],113% (inactive)
4,CCOC(=O)C1=C(C)NC(C)=C(C(=O)OCC)C1(C)C,108% (inactive)
5,N#C/C(=C1C=C/C(=N/O)C(Cl)=C/1)c1ccc(Cl)cc1,88.1% (inactive)
6,CCC(C)/C(=C\C#N)NCCCN/C(=C/C#N)C(C)CC (centres undefined),124% (inactive)
7,Cn1ncc2c(Sc3ccc(Cl)cc3)ncnc21,86.3% (inactive)
8,O=C(CSC1CCc2ccccc21)N/N=C/c1ccccc1O (centres undefined),101% (inactive)
9,CC1(c2ccc(Cl)cc2)OC(=O)CC(=O)O1,101% (inactive)
10,O=C1C(Cl)=C(Nc2ccccn2)C(=O)c2ccccc21,100% (inactive)
11,CCCCCCCCCCCCCCCCNC(=O)OC(C)C,75.1% (inactive)
12,Cc1ccc2nc(Cl)cc(=O)n2c1,107% (inactive)
13,CC1CCC(C)N(C)C1 (centres undefined),76.5% (inactive)
14,CCc1cnc(=S)n(-c2ccccc2)c1,117% (inactive)
15,CC(=O)Nc1nc(N)nc(NC(C)=O)c1N=O,118% (inactive)
16,COc1cc(C2CC(c3ccc4c(c3)OCO4)=NN2C(C)=O)cc(OC)c1OC (centres undefined),28.8% (inactive)
17,O=C(c1ccccc1)C1OC1c1ccc([N+](=O)[O-])cc1 (centres undefined),110% (inactive)
18,COc1ccc2c(c1)C(c1cc(OC)c3c(c1)OCO3)C1=C(COC1=O)N2 (centres undefined),30% (inactive)
19,CC(=O)Nc1scc[n+]1Cc1ccccc1,112% (inactive)
